Reference: article PMC7862700, “An all-to-all approach to the identification of sequence-specific readers for epigenetic DNA modifications on cytosine”

Experiments:
Experiment in all cases: DAPPL (digital affinity profiling via proximity ligation, sequencing); 10 mM Tris-HCl pH 7.5, 50 mM NaCl, 1 mM DTT, 4% glycerol, room temperature, 30 min; GST-TFs on glutathione beads, 16-mer random dsDNA library, 0.1% formaldehyde crosslink after washing; high values mean tight binding
Conditions in all cases: protein: recombinant; tags: N-terminal GST; dsDNA, one strand shown
FLI1 = target: T1, FLI1 (Homo sapiens, UniProt Q01543 1-452)
T1 sequence: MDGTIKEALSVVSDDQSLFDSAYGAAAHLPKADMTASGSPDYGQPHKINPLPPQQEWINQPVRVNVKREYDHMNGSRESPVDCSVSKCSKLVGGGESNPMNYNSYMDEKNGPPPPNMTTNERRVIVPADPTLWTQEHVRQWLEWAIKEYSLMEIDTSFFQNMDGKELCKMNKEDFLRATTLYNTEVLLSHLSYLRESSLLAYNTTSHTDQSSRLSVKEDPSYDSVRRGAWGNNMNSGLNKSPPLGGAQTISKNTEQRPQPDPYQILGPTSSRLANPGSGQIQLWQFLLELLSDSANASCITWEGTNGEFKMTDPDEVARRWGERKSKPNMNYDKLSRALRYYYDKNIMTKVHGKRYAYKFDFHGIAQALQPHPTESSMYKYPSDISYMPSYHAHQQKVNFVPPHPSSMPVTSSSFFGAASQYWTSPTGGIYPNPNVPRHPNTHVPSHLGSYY
Method in brief: (§1)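 Binding signal is defined as a hexamer's read frequency for one factor over its frequency for the tag-only sample. To obtain reads, GST-fused human transcription factors were expressed in yeast, captured on glutathione beads, barcoded with DNA and pooled with that sample. Pools met 200 nmole of a 16-mer random double-stranded DNA library in Tris/NaCl/DTT/glycerol buffer for 30 min at room temperature before washing, 0.1% formaldehyde crosslinking, proximity ligation (BsaI/T4 ligase, 1 h, 37 °C), PCR and Illumina NextSeq500 sequencing.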

ELK1 = target: T2, ELK1 (Homo sapiens, UniProt P19419 1-428)
T2 sequence: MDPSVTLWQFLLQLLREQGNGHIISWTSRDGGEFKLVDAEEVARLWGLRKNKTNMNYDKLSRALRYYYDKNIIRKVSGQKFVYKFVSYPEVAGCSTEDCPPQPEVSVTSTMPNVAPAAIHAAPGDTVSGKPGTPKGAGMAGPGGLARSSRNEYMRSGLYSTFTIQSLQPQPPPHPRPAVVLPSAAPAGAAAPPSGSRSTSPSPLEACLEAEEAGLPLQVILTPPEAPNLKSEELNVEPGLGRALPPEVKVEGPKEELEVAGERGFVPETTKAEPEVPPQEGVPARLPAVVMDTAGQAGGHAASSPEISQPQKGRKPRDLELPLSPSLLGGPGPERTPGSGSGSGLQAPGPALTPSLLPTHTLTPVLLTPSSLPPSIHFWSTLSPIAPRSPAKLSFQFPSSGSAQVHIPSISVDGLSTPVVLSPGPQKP
Method in brief: as §1

GABPA = target: T3, GABPA (Homo sapiens, UniProt Q06546 1-454)
T3 sequence: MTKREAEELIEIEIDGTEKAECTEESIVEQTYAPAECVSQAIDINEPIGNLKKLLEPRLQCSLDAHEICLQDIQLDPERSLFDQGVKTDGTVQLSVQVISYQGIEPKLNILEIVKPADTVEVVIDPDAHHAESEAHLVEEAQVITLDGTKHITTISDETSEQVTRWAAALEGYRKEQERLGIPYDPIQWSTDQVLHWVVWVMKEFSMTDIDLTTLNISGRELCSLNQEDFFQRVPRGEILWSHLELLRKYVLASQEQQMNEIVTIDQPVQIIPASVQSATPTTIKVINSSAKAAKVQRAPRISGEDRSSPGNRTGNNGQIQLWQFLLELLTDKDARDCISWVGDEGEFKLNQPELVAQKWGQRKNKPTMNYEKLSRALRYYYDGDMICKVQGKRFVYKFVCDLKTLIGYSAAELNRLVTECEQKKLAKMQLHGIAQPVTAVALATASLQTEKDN
Method in brief: as §1

ERG = target: T4, ERG (Homo sapiens, UniProt P11308 1-479)
T4 sequence: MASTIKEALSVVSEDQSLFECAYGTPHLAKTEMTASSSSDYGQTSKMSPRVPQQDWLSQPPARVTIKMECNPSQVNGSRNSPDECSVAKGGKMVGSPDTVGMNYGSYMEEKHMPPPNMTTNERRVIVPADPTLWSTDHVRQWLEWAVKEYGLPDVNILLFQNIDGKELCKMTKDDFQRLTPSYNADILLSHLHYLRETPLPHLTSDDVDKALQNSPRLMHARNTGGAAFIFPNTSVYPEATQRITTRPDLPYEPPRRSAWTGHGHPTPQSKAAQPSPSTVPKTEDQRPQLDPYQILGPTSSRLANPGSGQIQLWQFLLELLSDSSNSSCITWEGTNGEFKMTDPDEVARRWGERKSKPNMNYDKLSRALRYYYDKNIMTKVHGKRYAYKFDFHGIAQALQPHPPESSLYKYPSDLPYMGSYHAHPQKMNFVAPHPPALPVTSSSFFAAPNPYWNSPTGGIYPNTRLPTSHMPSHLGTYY
Method in brief: as §1

ELF1 = ELF1 (Homo sapiens, UniProt P32519 1-619)
ELF1, sequence (P32519 whole entry): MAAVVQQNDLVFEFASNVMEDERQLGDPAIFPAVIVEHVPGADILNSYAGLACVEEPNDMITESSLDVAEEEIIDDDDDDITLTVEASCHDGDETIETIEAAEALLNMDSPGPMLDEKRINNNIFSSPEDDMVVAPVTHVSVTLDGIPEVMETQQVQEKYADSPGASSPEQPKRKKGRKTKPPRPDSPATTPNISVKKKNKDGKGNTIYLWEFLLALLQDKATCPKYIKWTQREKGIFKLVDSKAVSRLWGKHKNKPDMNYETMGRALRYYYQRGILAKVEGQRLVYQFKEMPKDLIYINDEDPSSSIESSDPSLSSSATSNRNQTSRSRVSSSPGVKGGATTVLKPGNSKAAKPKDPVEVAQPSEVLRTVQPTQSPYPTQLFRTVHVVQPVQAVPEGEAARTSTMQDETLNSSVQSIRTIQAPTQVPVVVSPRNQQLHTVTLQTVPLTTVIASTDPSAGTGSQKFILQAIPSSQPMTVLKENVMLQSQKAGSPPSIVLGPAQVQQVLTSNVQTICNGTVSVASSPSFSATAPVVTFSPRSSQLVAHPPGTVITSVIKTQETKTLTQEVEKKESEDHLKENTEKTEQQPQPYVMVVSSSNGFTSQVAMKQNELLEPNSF
Method in brief: as §1

EHF = target: T5, EHF (Homo sapiens, UniProt Q9NZC4 1-300)
T5 sequence: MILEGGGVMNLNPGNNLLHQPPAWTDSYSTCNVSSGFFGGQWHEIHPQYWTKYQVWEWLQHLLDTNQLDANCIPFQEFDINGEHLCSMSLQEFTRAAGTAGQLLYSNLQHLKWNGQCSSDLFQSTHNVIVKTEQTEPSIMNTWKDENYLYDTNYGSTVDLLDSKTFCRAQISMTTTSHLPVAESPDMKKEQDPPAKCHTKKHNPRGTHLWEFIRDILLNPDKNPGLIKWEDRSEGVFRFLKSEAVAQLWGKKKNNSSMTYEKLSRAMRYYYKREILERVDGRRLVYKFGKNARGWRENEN
Method in brief: as §1

SPI1 = SPI1 (Homo sapiens, UniProt P17947 1-270)
Method in brief: as §1

SPIB = SPIB (Homo sapiens, UniProt Q01892 1-262)
SPIB, sequence (Q01892 whole entry): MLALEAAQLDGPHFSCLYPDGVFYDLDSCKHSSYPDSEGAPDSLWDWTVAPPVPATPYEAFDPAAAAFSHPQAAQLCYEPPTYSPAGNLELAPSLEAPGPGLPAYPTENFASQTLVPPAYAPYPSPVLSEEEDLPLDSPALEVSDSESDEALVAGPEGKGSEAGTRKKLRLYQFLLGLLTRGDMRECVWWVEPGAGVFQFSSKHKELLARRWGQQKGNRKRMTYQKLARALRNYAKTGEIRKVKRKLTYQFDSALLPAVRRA
Method in brief: as §1

ELK3 = target: T6, ELK3 (Homo sapiens, UniProt P41970 1-407)
T6 sequence: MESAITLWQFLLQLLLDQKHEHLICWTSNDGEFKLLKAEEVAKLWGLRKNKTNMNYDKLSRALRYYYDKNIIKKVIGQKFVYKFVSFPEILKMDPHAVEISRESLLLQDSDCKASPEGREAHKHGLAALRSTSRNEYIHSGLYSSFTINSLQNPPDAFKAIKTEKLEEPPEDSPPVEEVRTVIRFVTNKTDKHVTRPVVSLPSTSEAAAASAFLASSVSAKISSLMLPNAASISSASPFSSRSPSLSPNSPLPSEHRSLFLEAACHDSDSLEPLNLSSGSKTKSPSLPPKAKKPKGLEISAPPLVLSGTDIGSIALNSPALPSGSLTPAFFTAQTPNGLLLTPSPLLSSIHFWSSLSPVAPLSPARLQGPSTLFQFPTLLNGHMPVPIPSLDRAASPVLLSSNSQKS
Method in brief: as §1

Sequence	binding signal (FLI1)	binding signal (ELK1)	binding signal (GABPA)	binding signal (ERG)	binding signal (ELF1)	binding signal (EHF)	binding signal (SPI1)	binding signal (SPIB)	binding signal (ELK3)
AATTGT	1.3 fold enrichment (6-mer frequency, TF over GST control)	1.2 fold enrichment (6-mer frequency, TF over GST control)	1.21 fold enrichment (6-mer frequency, TF over GST control)	1.28 fold enrichment (6-mer frequency, TF over GST control)	1.27 fold enrichment (6-mer frequency, TF over GST control)	1.23 fold enrichment (6-mer frequency, TF over GST control)	1.33 fold enrichment (6-mer frequency, TF over GST control)	1.34 fold enrichment (6-mer frequency, TF over GST control)	1.29 fold enrichment (6-mer frequency, TF over GST control)
ACTAAC	1.21 fold enrichment (6-mer frequency, TF over GST control)	1.3 fold enrichment (6-mer frequency, TF over GST control)	1.26 fold enrichment (6-mer frequency, TF over GST control)	1.32 fold enrichment (6-mer frequency, TF over GST control)	1.3 fold enrichment (6-mer frequency, TF over GST control)	1.27 fold enrichment (6-mer frequency, TF over GST control)	1.33 fold enrichment (6-mer frequency, TF over GST control)	1.24 fold enrichment (6-mer frequency, TF over GST control)	1.25 fold enrichment (6-mer frequency, TF over GST control)
TAATAT	1.36 fold enrichment (6-mer frequency, TF over GST control)	1.25 fold enrichment (6-mer frequency, TF over GST control)	1.3 fold enrichment (6-mer frequency, TF over GST control)	1.25 fold enrichment (6-mer frequency, TF over GST control)	1.27 fold enrichment (6-mer frequency, TF over GST control)	1.3 fold enrichment (6-mer frequency, TF over GST control)	1.23 fold enrichment (6-mer frequency, TF over GST control)	1.21 fold enrichment (6-mer frequency, TF over GST control)	1.33 fold enrichment (6-mer frequency, TF over GST control)
TTGAAA	1.22 fold enrichment (6-mer frequency, TF over GST control)	1.25 fold enrichment (6-mer frequency, TF over GST control)	1.11 fold enrichment (6-mer frequency, TF over GST control)	1.09 fold enrichment (6-mer frequency, TF over GST control)	1.23 fold enrichment (6-mer frequency, TF over GST control)	1.23 fold enrichment (6-mer frequency, TF over GST control)	1.18 fold enrichment (6-mer frequency, TF over GST control)	1.1 fold enrichment (6-mer frequency, TF over GST control)	1.09 fold enrichment (6-mer frequency, TF over GST control)
AGCTAT	1.21 fold enrichment (6-mer frequency, TF over GST control)	1.14 fold enrichment (6-mer frequency, TF over GST control)	1.23 fold enrichment (6-mer frequency, TF over GST control)	1.17 fold enrichment (6-mer frequency, TF over GST control)	1.16 fold enrichment (6-mer frequency, TF over GST control)	1.23 fold enrichment (6-mer frequency, TF over GST control)	1.15 fold enrichment (6-mer frequency, TF over GST control)	1.26 fold enrichment (6-mer frequency, TF over GST control)	1.24 fold enrichment (6-mer frequency, TF over GST control)
GCTAAT	1.14 fold enrichment (6-mer frequency, TF over GST control)	1.18 fold enrichment (6-mer frequency, TF over GST control)	1.17 fold enrichment (6-mer frequency, TF over GST control)	1.13 fold enrichment (6-mer frequency, TF over GST control)	1.16 fold enrichment (6-mer frequency, TF over GST control)	1.17 fold enrichment (6-mer frequency, TF over GST control)	1.13 fold enrichment (6-mer frequency, TF over GST control)	1.17 fold enrichment (6-mer frequency, TF over GST control)	1.2 fold enrichment (6-mer frequency, TF over GST control)
AAGATG	1.17 fold enrichment (6-mer frequency, TF over GST control)	1.17 fold enrichment (6-mer frequency, TF over GST control)	1.11 fold enrichment (6-mer frequency, TF over GST control)	1.11 fold enrichment (6-mer frequency, TF over GST control)	1.09 fold enrichment (6-mer frequency, TF over GST control)	1.1 fold enrichment (6-mer frequency, TF over GST control)	1.09 fold enrichment (6-mer frequency, TF over GST control)	1.16 fold enrichment (6-mer frequency, TF over GST control)	1.19 fold enrichment (6-mer frequency, TF over GST control)
